# Data reported in article PMC5540273 (PLoS ONE, 2017).
# Tested on: NEK3
# Details: concentration: 1 μM, replicates: in singlicate; n = 1
# 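Note: KINOMEscan kinase panel screen.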
row,SMILES,%Inh [%]
1,Cc1cccc(-c2nc(-c3ccc(S(C)(=O)=O)cc3)sc2-c2ccncc2)c1,61
2,Nc1nc(-c2ccc3c(N)n[nH]c3c2)cc(N2CCCC2)n1 [GSK2227430],5
3,NCC(NC(=O)c1cc(-c2cn[nH]c2)c(-c2ccnc3[nH]ccc23)s1)c1ccccc1.O=C(O)C(F)(F)F.O=C(O)C(F)(F)F (stereo not drawn) [GSK1325775],7
4,Cc1c(Cn2c(C)nn3c(=O)cc(N4CCOC(C)C4)nc23)cccc1C(F)(F)F (stereo not drawn) [GSK2344444],0
5,O=C(Nc1cccc(-c2nn3ncccc3c2-c2ccnc(Nc3cccc(C(F)(F)F)c3)n2)c1)c1c(F)cccc1F [GSK299495],11
6,N#Cc1c(N2CCOCC2)sc(-c2ccn[nH]2)c1-c1ccc(Cl)cc1,23
7,CCc1nc(-c2cccc(C)c2)c(-c2ccnc(NCc3ccccc3)c2)s1,24
8,Nc1nccc(-c2c(-c3ccc(F)cc3)ncn2C2CCN(CC(F)(F)F)CC2)n1 [SB-236560],24
9,CC(=O)Nc1ccc(COc2ccc(Nc3ccnc4cc(-c5ccccn5)ccc34)cc2)cc1.Cl [GW440148],6
10,O=C(NCCCN1CCOCC1)c1cccc(Nc2nccc(Nc3ccc(Oc4ccccc4)cc3)n2)c1 [GW663929],5
11,COc1cc2c(cc1OCCN1CCN(C)CC1)ncc1c3ccc(C#N)cc3[nH]c21,33
12,COc1ccc(Nc2ncc(C#N)c(Nc3ccccc3C(N)=O)n2)cc1N1CCN(C)CC1.Cl [GSK1558669],93.5
